Data from PubChem BioAssay AID493098 (Sanford-Burnham Center for Chemical Genomics, 2011).
In all, about 340,000 compounds went through this assay and about 1,700 (0.5%) were called active. The list comes from a sample in which actives are over-represented; it also holds similar structures and randomly drawn compounds. Unmarked numbers belong to inactive results.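 The calls were made as follows: active = compounds whose inhibition of the agonist-driven luminescence signal at 20 µM reaches about 50% (limit read from the data); inactive = the rest.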

Biological target: C-C chemokine receptor type 6 (Homo sapiens) (UniProt P51684)
Sequence (P51684 whole entry, looked up): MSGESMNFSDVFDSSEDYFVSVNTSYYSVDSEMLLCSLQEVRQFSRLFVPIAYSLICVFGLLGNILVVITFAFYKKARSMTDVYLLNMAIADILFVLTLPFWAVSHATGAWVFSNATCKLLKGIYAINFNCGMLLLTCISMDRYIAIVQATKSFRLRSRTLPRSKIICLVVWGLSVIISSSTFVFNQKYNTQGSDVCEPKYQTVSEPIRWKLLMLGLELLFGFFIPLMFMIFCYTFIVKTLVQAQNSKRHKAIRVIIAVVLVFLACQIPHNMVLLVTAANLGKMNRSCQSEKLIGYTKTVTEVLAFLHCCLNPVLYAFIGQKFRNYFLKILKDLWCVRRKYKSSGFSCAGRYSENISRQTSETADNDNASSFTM
Assay: CCR6 receptor antagonists, primary screen, cell-based, CHO-K1, luminescence, beta-arrestin, uHTS (AID 493098);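 also: cells stimulated with CCL20 at 14 nM final; plate controls were DMSO with CCL20 for no effect and DMSO without agonist for full effect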
Details: CHO-K1 CCR6 PathHunter beta-arrestin, CCL20-stimulated, at 20 µM, stronger effect = higher value

Row | SMILES | inhibition
1 | O=C(NC1CC1)C(Cc1ccccc1)NS(=O)(=O)c1ccccc1F (configuration not stated) | 6.69%
2 | COc1ccc(C(=O)c2oc3ccc(Br)cc3c2NC(C)=O)cc1 | 3.07%
3 | CC1CCCC(NC(=O)CSc2nccn2C)C1C (configuration not stated) | 7.72%
4 | CCCCS(=O)c1snnc1C (configuration not stated) | 4.33%
5 | COc1ccc(C(C#N)(CC(=O)O)c2cnccn2)cc1OC (configuration not stated) | 14.6%
6 | O=C1/C(=C\c2ccc([N+](=O)[O-])cc2)CS(=O)(=O)C/C1=C/c1ccc([N+](=O)[O-])cc1 | 102% (active)
7 | Nc1ccccc1SC(C[N+](=O)[O-])c1ccccc1 (configuration not stated) | 62.7% (active)
8 | CC(=O)c1sc(N/N=C/c2ccc(C(C)C)cc2)nc1C | -0.42%
9 | CC(=O)NC(CC(=O)Nc1ccc(S(=O)(=O)N2CCOCC2)cc1)c1ccccc1 (configuration not stated) | 4.97%
10 | COC(=O)c1ccc([C@@H](O)[C@H](C)C(=O)CC(=O)OC(C)(C)C)cc1 | 0.65%
11 | CC(=O)/C(=N\Nc1ccc(Cl)cc1Cl)Sc1cccc2cccnc12 | 65.9% (active)
12 | CCn1c(SCC(=O)N/N=C/c2ccncc2)nc2ccccc21 | 10.1%
13 | COc1ccc(S(=O)(=O)NC(C)C(=O)Nc2cccc([N+](=O)[O-])c2)cc1 (configuration not stated) | 7.92%
14 | COc1ccc2oc(=O)cc(-c3cc4ccccc4o3)c2c1 | 10.7%
15 | O=C(CCc1ccccc1)NNC(=O)COc1ccc(Cl)cc1 | 7.8%
16 | Cc1cnc(C(=O)N2CCCC(C(=O)c3ccc(C(F)(F)F)cc3)C2)cn1 (configuration not stated) | 15.2%

Row | SMILES | inhibition
17 | S=C(NN=C1CCN(Cc2ccccc2)CC1)NC1CCCCC1 | 21.4%
18 | CC1(C)CC2CC(C)(CN2c2ncnc3ccc(Br)cc23)C1 (configuration not stated) | 10.7%
19 | NS(=O)(=O)c1ccc(CCNS(=O)(=O)c2cccc3cccnc23)cc1 | 12.6%
20 | c1ccc2c(c1)OC1OC2Oc2ccccc21 | 19.4%
21 | Cc1ccc(N=Cc2c(O)n(-c3nccs3)c(=O)c3ccccc23)c(C)c1 | 17.6%
22 | COC(=O)[C@]1(C)CCC[C@@]2(C)C3CC[C@]4(OC(C)=O)C[C@@]3(CCC21)CC4=NO (some centres not stated) | -0.25%
23 | Cc1c(NC(=O)CSc2cccc3cccnc23)c(=O)n(-c2ccccc2)n1C | 59.7% (active)
24 | Cc1ccc(S(=O)(=O)N2CCN(CC(=O)N/N=C/c3cc([N+](=O)[O-])ccc3Cl)CC2)cc1 | -22.1%
25 | OCCC1CN(Cc2cccn2-c2nccs2)CCN1CCc1ccccc1 (configuration not stated) | 3.25%
26 | O=C(Cc1c(Cl)cccc1Cl)NC1CC1 | -1.28%
27 | CCn1c(=S)[nH]c2cc(S(=O)(=O)N3CCOCC3)ccc21 | -2.44%
28 | CCOc1ccc(-n2c(O)c(/C=N/Nc3nc(C)cc(C)n3)c3ccccc3c2=O)cc1 | 52.4% (active)
29 | CC(c1ccco1)N(C(=O)Nc1ccccc1)C1CCCCC1 (configuration not stated) | 3.12%
30 | COc1cc(OC)cc(-c2cc3nc(C4CCN(C(=O)OC(C)(C)C)CC4)cc(=O)n3[nH]2)c1 | -12.3%
31 | O=C(CSc1cccc2cccnc12)N/N=C/c1cccnc1 | 61.7% (active)
32 | CCOc1ccc(C(=O)NC(=S)Nc2ccc(N3CCOCC3)c(Cl)c2)cc1[N+](=O)[O-] | 53.9% (active)
